Measurements as given in the supplement of paper PMC10849652.
Of roughly 7,900 targets only a part is listed; those with a hit were picked by preference. About 0.6% of all pairs of compound and target were hits.

Assays:
Assay in all cases: log2 fold change, soluble protein after heating vs DMSO (PISA); higher = thermal stabilisation; K562 cells, 10 uM, 30 min; active = over 0.2 and 3.5 SD of the protein, either way, in both replicates (recomputed)
[1] = compound: CS(=O)(=O)c1ccc(-c2cnc(N)c(C(=O)Nc3ccccc3)n2)cc1
Outline: (§1)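 K562 cells at 2×10^6 cells/mL were given 10 μM compound for 30 min. Aliquots then went through 3 min of heating across 48°C-58°C, were pooled, and were extracted in PBS with 0.5% NP-40 at 4°C, and the supernatant after 21,000xg for 90 min was quantified by TMTpro 16plex LC-MS/MS with channel sums equalised. Thermal stability relative to control samples, from duplicates, is given as log2 fold change.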

crizotinib = compound: C[C@@H](Oc1cc(-c2cnn(C3CCNCC3)c2)cnc1N)c1c(Cl)ccc(F)c1Cl [crizotinib]
Outline: as §1

[2] = compound: C[C@@H]1COCCN1C2=NC(=NC(=C2)C3(CC3)S(=O)(=O)C)C4=C5C=CNC5=CC=C4
Outline: as §1

[3] = compound: C[C@H](C1=CC=C(C=C1)C(=O)NC2=C3C=CNC3=NC=C2)N
Outline: as §1

duvelisib = compound: C[C@H](Nc1ncnc2nc[nH]c12)c1cc2cccc(Cl)c2c(=O)n1-c1ccccc1 [duvelisib]
Outline: as §1

gandotinib = compound: Cc1cc(Nc2cc(CN3CCOCC3)c3nc(C)c(Cc4ccc(Cl)cc4F)n3n2)n[nH]1 [gandotinib]
Outline: as §1

tozasertib = compound: Cc1cc(Nc2cc(N3CCN(C)CC3)nc(Sc3ccc(NC(=O)C4CC4)cc3)n2)n[nH]1 [tozasertib]
Outline: as §1

[4] = compound: Cc1cc(SCc2sc(-c3ccc(C(F)(F)F)cc3)nc2C)ccc1OCC(=O)O
Outline: as §1

doramapimod = compound: Cc1ccc(-n2nc(C(C)(C)C)cc2NC(=O)Nc2ccc(OCCN3CCOCC3)c3ccccc23)cc1 [doramapimod]
Outline: as §1

ispinesib = compound: Cc1ccc(C(=O)N(CCCN)[C@@H](c2nc3cc(Cl)ccc3c(=O)n2Cc2ccccc2)C(C)C)cc1 [ispinesib]
Outline: as §1

Measured: log2 fold change

RAB11FIP1 (UniProt Q6WKZ4)
Sequence of UniProt Q6WKZ4 (Q6WKZ4 whole entry, looked up): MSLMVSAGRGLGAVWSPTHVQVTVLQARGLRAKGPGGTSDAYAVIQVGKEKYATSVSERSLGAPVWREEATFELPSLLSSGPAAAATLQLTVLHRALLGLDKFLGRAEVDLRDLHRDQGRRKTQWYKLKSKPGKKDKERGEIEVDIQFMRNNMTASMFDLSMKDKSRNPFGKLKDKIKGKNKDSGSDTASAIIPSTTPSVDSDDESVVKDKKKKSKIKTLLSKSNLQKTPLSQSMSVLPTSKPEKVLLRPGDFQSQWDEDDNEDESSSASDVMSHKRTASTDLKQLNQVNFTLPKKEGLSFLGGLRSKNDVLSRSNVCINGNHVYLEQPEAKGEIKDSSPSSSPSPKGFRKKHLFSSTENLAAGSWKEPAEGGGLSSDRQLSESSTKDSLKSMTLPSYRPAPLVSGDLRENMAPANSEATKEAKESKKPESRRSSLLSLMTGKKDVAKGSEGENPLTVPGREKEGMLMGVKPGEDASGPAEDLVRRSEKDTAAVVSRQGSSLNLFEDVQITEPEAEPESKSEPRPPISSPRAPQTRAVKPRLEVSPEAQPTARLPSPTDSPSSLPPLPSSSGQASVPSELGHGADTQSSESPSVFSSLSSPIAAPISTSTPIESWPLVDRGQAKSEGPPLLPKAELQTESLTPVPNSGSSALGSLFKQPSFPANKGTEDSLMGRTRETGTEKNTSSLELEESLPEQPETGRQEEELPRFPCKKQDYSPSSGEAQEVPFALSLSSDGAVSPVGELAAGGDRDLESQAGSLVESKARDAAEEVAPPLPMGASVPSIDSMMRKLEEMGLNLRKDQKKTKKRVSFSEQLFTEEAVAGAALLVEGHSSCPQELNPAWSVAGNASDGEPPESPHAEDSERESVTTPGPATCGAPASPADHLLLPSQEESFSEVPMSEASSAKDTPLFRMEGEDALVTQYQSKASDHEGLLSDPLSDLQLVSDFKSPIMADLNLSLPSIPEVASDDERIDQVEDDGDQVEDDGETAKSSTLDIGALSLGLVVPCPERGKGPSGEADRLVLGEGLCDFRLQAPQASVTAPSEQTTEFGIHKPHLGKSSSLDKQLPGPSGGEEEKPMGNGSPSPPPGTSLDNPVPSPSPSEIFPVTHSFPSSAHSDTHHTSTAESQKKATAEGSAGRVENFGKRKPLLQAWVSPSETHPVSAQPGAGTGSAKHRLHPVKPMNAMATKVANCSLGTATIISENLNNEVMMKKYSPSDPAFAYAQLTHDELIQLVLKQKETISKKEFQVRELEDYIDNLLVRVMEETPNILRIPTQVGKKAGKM
inactive: [1] -0.071 | crizotinib -0.096 | [2] -0.001 | [3] -0.038 | duvelisib 0.004 | gandotinib -0.01 | tozasertib 0.057 | [4] -0.003 | doramapimod 0.047
active: ispinesib -0.251

PBX2 (UniProt P40425)
Sequence of UniProt P40425 (P40425 whole entry, looked up): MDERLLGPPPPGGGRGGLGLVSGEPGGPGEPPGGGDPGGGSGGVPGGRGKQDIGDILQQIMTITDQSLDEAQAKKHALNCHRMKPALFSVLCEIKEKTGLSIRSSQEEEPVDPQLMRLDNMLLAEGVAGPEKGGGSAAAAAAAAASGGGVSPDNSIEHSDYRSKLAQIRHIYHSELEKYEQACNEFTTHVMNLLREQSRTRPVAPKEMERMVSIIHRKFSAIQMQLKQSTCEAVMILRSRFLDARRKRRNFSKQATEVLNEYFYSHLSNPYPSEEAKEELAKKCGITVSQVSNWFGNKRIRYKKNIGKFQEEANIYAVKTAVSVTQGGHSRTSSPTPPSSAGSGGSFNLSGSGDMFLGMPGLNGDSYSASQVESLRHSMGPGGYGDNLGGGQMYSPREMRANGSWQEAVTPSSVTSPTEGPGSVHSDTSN
inactive: [1] -0.001 | crizotinib -0.14 | [2] 0.026 | [3] -0.051 | duvelisib 0.018 | tozasertib 0.062 | [4] 0.095 | doramapimod 0.119 | ispinesib -0.102
active: gandotinib -0.632

PSMD7 (UniProt P51665)
inactive: [1] 0.077 | crizotinib -0.001 | [2] -0.053 | [3] 0.072 | duvelisib -0.073 | gandotinib 0.078 | tozasertib 0.003 | [4] -0.003 | doramapimod 0.069 | ispinesib 0.018

PDCD6 (UniProt O75340)
inactive: [1] 0.029 | crizotinib -0.047 | [2] 0.051 | [3] -0.021 | duvelisib 0.03 | gandotinib -0.056 | tozasertib 0.05 | [4] 0.038 | doramapimod 0.002 | ispinesib -0.045

PPP6R1 (UniProt Q9UPN7)
Sequence of UniProt Q9UPN7 (Q9UPN7 whole entry, looked up): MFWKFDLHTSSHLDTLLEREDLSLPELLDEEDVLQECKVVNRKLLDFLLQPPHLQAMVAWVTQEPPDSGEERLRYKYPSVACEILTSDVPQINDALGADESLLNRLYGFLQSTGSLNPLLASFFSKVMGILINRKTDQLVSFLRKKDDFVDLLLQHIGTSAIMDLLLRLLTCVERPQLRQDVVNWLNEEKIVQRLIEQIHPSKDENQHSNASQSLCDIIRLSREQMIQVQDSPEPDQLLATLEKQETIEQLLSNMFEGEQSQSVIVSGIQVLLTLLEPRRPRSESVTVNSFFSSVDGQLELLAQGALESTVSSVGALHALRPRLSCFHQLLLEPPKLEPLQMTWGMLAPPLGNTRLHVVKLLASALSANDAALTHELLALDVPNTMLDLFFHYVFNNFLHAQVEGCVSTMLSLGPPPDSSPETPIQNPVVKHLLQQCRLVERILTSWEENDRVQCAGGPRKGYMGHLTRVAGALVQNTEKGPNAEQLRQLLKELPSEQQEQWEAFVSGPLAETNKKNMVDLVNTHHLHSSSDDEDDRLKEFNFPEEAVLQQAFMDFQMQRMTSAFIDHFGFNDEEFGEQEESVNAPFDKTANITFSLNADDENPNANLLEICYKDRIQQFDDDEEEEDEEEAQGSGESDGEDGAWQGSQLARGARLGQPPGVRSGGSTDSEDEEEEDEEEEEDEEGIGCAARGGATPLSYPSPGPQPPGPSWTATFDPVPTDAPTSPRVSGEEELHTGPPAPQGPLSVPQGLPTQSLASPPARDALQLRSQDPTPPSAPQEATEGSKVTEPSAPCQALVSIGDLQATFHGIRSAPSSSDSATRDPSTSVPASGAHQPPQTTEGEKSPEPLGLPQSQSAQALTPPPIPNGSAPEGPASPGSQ
inactive: [1] -0.013 | crizotinib -0.018 | [2] 0.125 | [3] 0.012 | duvelisib 0.027 | gandotinib -0.078 | tozasertib 0.084 | [4] -0.01 | doramapimod 0.01 | ispinesib -0.002

PRIM1 (UniProt P49642)
inactive: [1] 0.051 | crizotinib -0.066 | [2] 0.039 | [3] 0.086 | duvelisib -0.011 | gandotinib -0.131 | tozasertib 0.001 | [4] 0.102 | doramapimod 0.007 | ispinesib -0.082

PTGFRN (UniProt Q9P2B2)
Sequence of UniProt Q9P2B2 (Q9P2B2 whole entry, looked up): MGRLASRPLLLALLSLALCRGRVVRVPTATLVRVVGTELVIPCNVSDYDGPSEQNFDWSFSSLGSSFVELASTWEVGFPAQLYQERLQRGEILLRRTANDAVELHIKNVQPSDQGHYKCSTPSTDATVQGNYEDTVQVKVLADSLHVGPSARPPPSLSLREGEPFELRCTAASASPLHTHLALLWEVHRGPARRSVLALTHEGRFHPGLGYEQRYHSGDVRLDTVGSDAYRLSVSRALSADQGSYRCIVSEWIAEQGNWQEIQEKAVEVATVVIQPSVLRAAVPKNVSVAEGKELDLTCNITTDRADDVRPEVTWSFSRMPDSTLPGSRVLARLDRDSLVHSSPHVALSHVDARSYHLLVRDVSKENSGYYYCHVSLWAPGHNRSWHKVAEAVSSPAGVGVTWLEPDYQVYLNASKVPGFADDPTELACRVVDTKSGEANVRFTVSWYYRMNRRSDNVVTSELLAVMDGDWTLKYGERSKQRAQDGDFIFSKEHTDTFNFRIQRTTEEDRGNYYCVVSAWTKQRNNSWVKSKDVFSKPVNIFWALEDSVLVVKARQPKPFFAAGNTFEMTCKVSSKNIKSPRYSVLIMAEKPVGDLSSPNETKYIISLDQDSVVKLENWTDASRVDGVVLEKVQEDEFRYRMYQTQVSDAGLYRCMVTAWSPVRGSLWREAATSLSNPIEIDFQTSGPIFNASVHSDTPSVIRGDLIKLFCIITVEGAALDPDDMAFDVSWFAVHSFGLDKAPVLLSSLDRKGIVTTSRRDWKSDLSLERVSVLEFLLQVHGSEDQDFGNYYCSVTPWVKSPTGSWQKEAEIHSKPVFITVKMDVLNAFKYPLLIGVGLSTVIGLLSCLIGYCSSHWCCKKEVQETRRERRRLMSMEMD
inactive: [1] 0.068 | crizotinib 0.057 | [2] 0.063 | [3] -0.003 | duvelisib 0.122 | gandotinib -0.023 | tozasertib -0.101 | [4] -0.065 | doramapimod 0.001 | ispinesib 0.165

PRKAR1A (UniProt P10644)
inactive: [1] 0.209 | crizotinib 0.259 | [2] 0.03 | [3] 0.173 | duvelisib 0.208 | gandotinib 0.139 | tozasertib 0.041 | [4] 0.001 | doramapimod 0 | ispinesib -0.06

PGM3 isoform 4 (UniProt O95394)
Sequence of UniProt O95394 (O95394 whole entry, looked up): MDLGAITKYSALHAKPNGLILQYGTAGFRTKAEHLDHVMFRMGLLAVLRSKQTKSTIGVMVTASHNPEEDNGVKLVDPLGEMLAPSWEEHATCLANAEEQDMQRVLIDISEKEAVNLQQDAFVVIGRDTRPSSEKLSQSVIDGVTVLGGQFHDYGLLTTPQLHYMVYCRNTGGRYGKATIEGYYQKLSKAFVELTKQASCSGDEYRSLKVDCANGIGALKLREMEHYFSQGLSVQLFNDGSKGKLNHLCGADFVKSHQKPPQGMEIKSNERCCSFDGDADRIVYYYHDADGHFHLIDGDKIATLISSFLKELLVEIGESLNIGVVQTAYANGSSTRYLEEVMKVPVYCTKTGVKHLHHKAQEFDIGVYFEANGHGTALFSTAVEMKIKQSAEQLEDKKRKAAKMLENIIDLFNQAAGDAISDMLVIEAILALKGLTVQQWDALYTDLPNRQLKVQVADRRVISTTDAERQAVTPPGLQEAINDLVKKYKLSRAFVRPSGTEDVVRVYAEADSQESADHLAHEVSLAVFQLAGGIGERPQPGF
inactive: [1] 0.025 | crizotinib -0.098 | [2] 0.04 | [3] -0.024 | duvelisib 0.043 | gandotinib -0.034 | tozasertib -0.019 | [4] 0.108 | doramapimod 0.016 | ispinesib -0.09

PURA (UniProt Q00577)
inactive: [1] -0.064 | crizotinib 0.03 | [2] -0.44 | [3] 0.287 | duvelisib -0.165 | gandotinib 0.334 | tozasertib 0.069 | [4] -0.012 | doramapimod 0.063 | ispinesib -0.143

PIK3R1 (UniProt P27986)
inactive: [1] 0.033 | crizotinib -0.044 | [2] 0.002 | [3] 0.022 | gandotinib -0.038 | tozasertib -0.026 | [4] 0.051 | doramapimod 0.056 | ispinesib -0.079
active: duvelisib 0.232

PECAM1 (UniProt P16284)
inactive: [1] 0.086 | crizotinib 0.145 | [2] 0.157 | [3] 0.034 | duvelisib 0.08 | gandotinib -0.001 | tozasertib -0.105 | [4] -0.03 | doramapimod -0.025 | ispinesib 0.099

PIP4K2A (UniProt P48426)
inactive: crizotinib -0.032 | [2] 0.027 | [3] 0.013 | duvelisib -0.126 | gandotinib -0.084 | tozasertib -0.007 | [4] 0.042 | doramapimod 0.026 | ispinesib -0.052
active: [1] 0.411

PSMC2 (UniProt P35998)
Sequence of UniProt P35998 (P35998 whole entry, looked up): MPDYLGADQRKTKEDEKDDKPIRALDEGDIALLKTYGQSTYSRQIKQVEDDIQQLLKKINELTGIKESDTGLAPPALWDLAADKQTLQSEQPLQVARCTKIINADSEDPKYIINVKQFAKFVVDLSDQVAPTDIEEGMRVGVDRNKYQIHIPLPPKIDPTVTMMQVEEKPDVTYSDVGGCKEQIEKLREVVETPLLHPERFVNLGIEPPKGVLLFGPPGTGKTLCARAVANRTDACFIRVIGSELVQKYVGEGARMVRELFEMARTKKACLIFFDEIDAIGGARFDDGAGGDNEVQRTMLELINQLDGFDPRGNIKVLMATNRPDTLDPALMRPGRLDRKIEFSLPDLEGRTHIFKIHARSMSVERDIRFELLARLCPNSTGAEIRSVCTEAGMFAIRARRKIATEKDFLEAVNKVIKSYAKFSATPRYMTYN
inactive: [1] 0.011 | crizotinib 0.003 | [2] -0.087 | [3] 0.079 | duvelisib -0.061 | gandotinib 0.027 | tozasertib 0.031 | [4] 0.014 | doramapimod 0.005 | ispinesib 0.016

QRSL1 (UniProt Q9H0R6)
Sequence of UniProt Q9H0R6 (Q9H0R6 whole entry, looked up): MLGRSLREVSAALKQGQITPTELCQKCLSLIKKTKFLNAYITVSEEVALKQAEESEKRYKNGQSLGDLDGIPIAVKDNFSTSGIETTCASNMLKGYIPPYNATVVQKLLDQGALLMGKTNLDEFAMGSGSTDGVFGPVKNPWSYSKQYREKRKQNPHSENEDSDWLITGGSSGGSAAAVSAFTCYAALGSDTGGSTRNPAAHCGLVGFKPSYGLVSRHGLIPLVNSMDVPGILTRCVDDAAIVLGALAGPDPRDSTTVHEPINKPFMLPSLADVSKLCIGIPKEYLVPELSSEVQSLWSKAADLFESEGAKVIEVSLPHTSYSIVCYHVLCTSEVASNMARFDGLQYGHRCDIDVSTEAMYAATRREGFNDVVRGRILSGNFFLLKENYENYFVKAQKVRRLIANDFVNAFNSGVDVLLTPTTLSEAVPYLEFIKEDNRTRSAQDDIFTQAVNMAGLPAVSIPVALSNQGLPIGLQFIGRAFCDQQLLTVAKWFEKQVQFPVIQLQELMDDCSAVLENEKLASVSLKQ
inactive: [1] 0.046 | crizotinib -0.04 | [3] -0.023 | duvelisib 0.033 | gandotinib 0.082 | tozasertib -0.025 | [4] 0.024 | doramapimod -0.015 | ispinesib -0.049
active: [2] 0.212
